Compound activity as filed in PubChem BioAssay.
Sampled rows, rich in hits. Any-hit rate of the full collection: about 6.8%.
DPM-DC inhibit: blocks S. pneumoniae diphosphomevalonate decarboxylase; purified DPM-DC, PK/LDH coupled NADH fluorescence; calls only at 10 µM; 65,000 compounds, 0.49% hits; AID 556;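 active = the 320 compounds with the highest percent inhibition in the single-dose primary screen, excluding strongly autofluorescent ones, cut at about 32% in these data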;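 also: kinetic rate of NADH fluorescence loss reporting ADP formed by the decarboxylase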
Abs 340nm: compounds absorbing at 340 nm. 65,000 tested, under 10 active. fold change at 10 µM. compound absorbance at 340 nm, fold over control;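 active = at 10 µM dose, initial 340 nm absorbance at least 2 fold that of control wells; inactive = change under 2 fold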;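 also: initial absorbance extrapolated from kinetic A340 decline of NADH oxidation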
Spn PMK inh: S. pneumoniae PMK inhibition; purified PMK, PK/LDH-coupled NADH absorbance 340 nm; AID 539; inhibition, % at 10 µM; 65,000 compounds, 0.49% hits;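 active = top-ranked compounds by inhibition in the single 10 µM screen, taking a fixed number of the strongest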
Fluor 339 460: intrinsic fluorescence of library compounds, ex339/em460 – biochemical, MLSMR library, data from DPM-DC assay, artefact control, profiling panel. compound autofluorescence, ex339/em460 nm, NADH buffer; stronger effect = higher value; 1 = no-compound wells, NADH background. 65,000 compounds, 5.5% hits. fluorescence fold increase at 10 µM;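 active = at 10 µM, mean starting fluorescence two-fold or more over control wells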;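 also: signal is the first read of a kinetic run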
NADH coupling: blocks coupling enzymes of NAD/NADH assays | coupled PK/LDH NADH assays, four targets | 65,000 compounds, 0.02% hits | IC50, µM (titrated, usually from 10 µM) | AID 774;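 active = single-dose screening hits from any of four coupled enzyme assays that gave an IC50 when retested across doses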;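 also: the DPM-DC format reads NADH fluorescence rather than 340 nm absorbance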
MK inhibit: S. pneumoniae mevalonate kinase inhibition; purified MK, PK/LDH-coupled NADH absorbance 340 nm; inhibition, % at 10 µM; 65,000 compounds, 0.48% hits; AID 555;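 active = ranked among the strongest by inhibition in the single 10 µM screen, a fixed top-ranked set picked for dose follow-up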
Numbers stand for hits; – = inactive; · = no result given; + = active, no number.

SMILES	DPM-DC inhibit	Abs 340nm	Spn PMK inh	Fluor 339 460	NADH coupling	MK inhibit
CCCN1C(=O)c2cc(C(=O)O)ccc2C1O (configuration not stated)	–	–	–	–	–	–
Cc1cc(=O)oc(C)c1C(=O)NCCN1CCOCC1	–	–	–	–	–	–
Cc1ccc2[nH]c(=S)cc(C)c2c1	–	–	–	–	–	–
COc1ccccc1C(=O)NCCc1nc2ccccc2n1C	–	–	–	–	–	+
CCNc1nc(C)cc(COC)c1C#N	·	–	–	2.2	–	–
COc1cccc(-c2ccc(-c3noc(-c4ccccc4F)n3)c(OC)n2)c1	·	–	–	3.82	–	–
CC1CCN(c2c(NCc3ccc(C(=O)NCc4cccnc4)cc3)c(=O)c2=O)CC1	–	–	–	–	–	–
Cc1cc2n(n1)C(c1sccc1C)Nc1c(C)cccc1-2 (configuration not stated)	–	–	–	2.1	–	–
CCOc1ccc2nc(SCC(=O)N3CCCCCC3)c(C#N)cc2c1	–	–	–	–	–	–
CCOC(=O)C(C)Sc1nc(-c2ccc(OC)cc2)nc2c1c(=O)n(C)c(=O)n2C (configuration not stated)	·	–	–	2.2	–	–
C=CCc1ccccc1OCCCCN1CCCC1	–	–	–	–	–	45.0
CCN1CCN(C(=O)c2nn(-c3ccc(C)cc3)c(=O)c3c2c2ccccc2n3C)CC1	–	–	–	–	–	–
COc1ccc(-n2nc3ccc(NS(C)(=O)=O)cc3n2)cc1Cl	·	–	–	3.8	–	–
COc1ccc2[nH]c(=O)c(CN(CC3CCCO3)C(=O)Nc3ccccc3OC)cc2c1 (configuration not stated)	–	–	–	2.5	–	–
CCOc1ccccc1-n1c(COc2ccc(C)cc2)nnc1SCC(N)=O	–	–	–	–	–	–
Cc1cc(NCCCN2CCOCC2)n2ncc(-c3ccccc3)c2n1	–	–	–	2.12	–	–
CCOC(=O)Cn1c(C)c(C#N)c2ccccc21	–	–	–	–	–	–
CCOC(=O)c1ccc(N2C(=O)C(O)=C(C(C)=O)C2c2ccc(O)c(OC)c2)cc1 (configuration not stated)	–	–	–	–	–	–
NC(=O)NC(Cc1ccccc1)C(=O)O (configuration not stated)	–	–	–	–	–	–
O=C(NCc1cccs1)c1cnc2sccn2c1=O	–	–	–	–	–	–
c1ccc(CSc2nnc3c(n2)OC(c2ccco2)Nc2ccccc2-3)cc1 (configuration not stated)	–	–	–	–	–	–
COC(=O)c1ccc(Oc2c(C)oc3c(CN4CCN(C)CC4)c(O)ccc3c2=O)cc1	·	–	–	3.8	–	–
Cc1ccc(C)n1-c1ccc(N2CCOCC2)nc1	·	–	–	3.7	–	–
CCOC(=O)CCc1nc2ccccc2[nH]c1=O	–	–	–	2.2	–	–
Oc1ccc(N=Cc2ccc(-c3cccs3)s2)cc1	·	–	–	2.2	–	–
SMILES	DPM-DC inhibit	Abs 340nm	Spn PMK inh	Fluor 339 460	NADH coupling	MK inhibit
COc1ccc2nc3oc(C(=O)N4CCN(c5ccccc5F)CC4)cc3cc2c1	–	–	–	–	–	–
COc1ccc(C(=O)N2CCC(C(=O)Nc3ccc(OC)c(OC)c3)CC2)cc1	–	–	–	–	–	–
CCN(CC)S(=O)(=O)c1ccc2oc(SCC3CN=C(c4ccc(OC)cc4)S3)nc2c1 (configuration not stated)	–	–	–	–	–	–
COc1cccc2cc(-c3nc(-c4cccs4)cs3)c(=O)oc12	·	–	–	4.6	–	–
COc1ccc(-c2cc(C(F)(F)F)nc(N3CCOCC3)n2)cc1OC	–	–	–	–	–	–
CC(=O)N(Cc1cccnc1)Cc1cc2ccccc2[nH]c1=O	–	–	–	–	–	–
COc1cc2cc(CN(C(=O)NC3CCCCC3)C3CCCC3)c(=O)[nH]c2cc1OC	·	–	–	3.87	–	–
CC1CCc2nc(N)c(C#N)c(-c3ccncc3)c2C1 (configuration not stated)	·	–	–	3.75	–	–
CC(=O)Nc1ccn(-c2ccccc2)n1	–	–	–	–	–	–
Cc1ncoc1C(=O)Nc1nccs1	–	–	–	–	–	–
COc1ccc(C(c2nnnn2Cc2cccs2)N2CCN(c3ccccc3F)CC2)cc1 (configuration not stated)	–	–	–	–	–	–
CCOC(=O)N1CCN(C2OC(=O)c3ccccc32)CC1 (configuration not stated)	–	–	–	–	–	–
CS(=O)(=O)Nc1ccc(C(=O)NC2CCCC2)cc1	–	–	–	–	–	–
Cc1c(C)c2ccc(OCc3ccc(C(=O)O)o3)c(C)c2oc1=O	·	–	–	3.9	–	–
O=C1c2ccccc2NC2(CCCCC2)N1c1ccc(O)cc1	·	–	–	3.74	–	–
COc1ccc(N2CCN(c3ccc(NC(=O)C4CCCCC4)cc3C#N)CC2)cc1	–	–	–	2.2	–	–
Cc1cc(NCCCN2CCOCC2)n2nc(C)c(-c3ccccc3)c2n1	–	–	–	–	–	–
COc1ccc(C)cc1NC(=O)c1cc2c(CO)cnc(C)c2oc1=N	–	–	–	–	–	–
CCc1nc(-c2ccc(-c3ccc(OC)cc3)nc2OC)no1	·	–	–	2.13	–	–
Cc1cc(OC(=O)c2ccc(S(=O)(=O)N(C)C)cc2)cc(=O)o1	–	–	–	–	–	–
CN(C)CCNC(=O)c1ccc(COCC(F)(F)F)cc1	–	–	–	–	–	–
O=C(CNC(=O)c1ccco1)OCN1C(=O)c2ccccc2C1=O	–	–	–	–	–	–
COc1ccc2[nH]c(=O)c(CN(Cc3nnnn3Cc3ccccc3)CC3CCCO3)cc2c1 (configuration not stated)	–	–	–	2.14	–	–
CSc1nc2ccc3nc(NC(=O)c4cccs4)sc3c2s1	·	–	–	4.55	–	–
N#Cc1c(-c2ccccc2)cc(C2CC2)nc1N	·	–	–	3.6	–	–
SMILES	DPM-DC inhibit	Abs 340nm	Spn PMK inh	Fluor 339 460	NADH coupling	MK inhibit
CC(C)C(C(=O)Nc1ccc(N2CCOCC2)cc1)N1C(=O)c2ccccc2C1=O (configuration not stated)	–	–	–	–	–	–
Cc1c(C(=O)NCc2cccnc2)oc2ccc(S(=O)(=O)N3CCCCCC3)cc12	–	–	–	–	–	–
Cc1cccc(NC(=O)c2cc(NC(=O)c3ccco3)ccc2N2CCCCC2)c1	·	–	–	3.01	–	–
NC(=O)CSc1nnc(-c2ccc(S(=O)(=O)N3CCCC3)cc2)n1CC1CCCO1 (configuration not stated)	–	–	–	–	–	–
CCOC(=O)CNc1c(-c2ccc(O)cc2)nc2ccc(Cl)cn12	–	–	–	–	–	–
CCN(CC(N)=O)S(=O)(=O)c1ccc(Br)cc1	–	–	–	–	–	–
COc1ccc(-c2nc(-c3cccs3)c(-c3cccs3)[nH]2)cc1O	–	–	–	2.96	–	–
Cc1ccc(-c2cc3nc(C)cc(NCc4ccco4)n3n2)cc1	–	–	–	3.3	–	–
